According to PubChem BioAssay AID1159580 (chemical genetic matrix, 2015):
The whole screen tested about 5,500 compounds, of which about 2,000 (36%) were called active. About 18% were inconclusive and are not listed. No stated cut-off is given here; in the data, active means normalized growth mostly below about 0.91 (no sharp cut-off); inconclusive means no clear call, values can overlap the other calls; inactive means mostly above about 0.92. The list shows a part of the results.

Experiment: chemical genetic growth profiling, strain panel (AID 1159580);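 further: tested at 20 µM; growth read once vehicle control cultures reached saturation at 30 °C; 1 = growth at the plate median or of vehicle wells; lower values mean less growth of the strain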
Details: growth OD
[1] = S. cerevisiae deletion strains, locus YAL040C, strain CLN3, hits give low values
[2] = S. cerevisiae deletion strains, locus YCL061C, strain MRC1 (second series), hits give low values
[3] = S. cerevisiae deletion strains, locus YER002W, strain NOP16, hits give low values
[4] = S. cerevisiae deletion strains, locus YGR078C, strain PAC10, hits give low values
[5] = S. cerevisiae deletion strains, locus YMR263W, strain SAP30, hits give low values
[6] = S. cerevisiae deletion strains, locus YNL153C, strain GIM3, hits give low values
[7] = S. cerevisiae deletion strains, locus YNL175C, strain NOP13, hits give low values
[8] = S. cerevisiae deletion strains, locus YNL197C, strain WHI3, hits give low values
[9] = S. cerevisiae deletion strains, locus YNL224C, strain SQS1, hits give low values
[10] = S. cerevisiae deletion strains, locus YOR083W, strain WHI5 (second series), hits give low values
[11] = S. cerevisiae deletion strains, locus YAL013W, strain DEP1, hits give low values
[12] = S. cerevisiae deletion strains, locus YDR150W, strain NUM1, hits give low values
[13] = S. cerevisiae deletion strains, locus YPL055C, strain LGE1, hits give low values

Measured: normalized growth

CCCC1O[C@@H]2C[C@H]3[C@@H]4CCC5=CC(=O)C=C[C@]5(C)[C@H]4[C@@H](O)C[C@]3(C)[C@]2(C(=O)CO)O1 (stereo partly drawn)
inactive: [1] 1.06 | [2] 0.998 | [3] 1.01 | [4] 1.02 | [5] 1 | [6] 0.982 | [7] 0.994 | [8] 0.974 | [9] 1.01 | [10] 0.992

CN1CCC2(CCN3CCc4c(oc5ccccc45)C3C2)N(C)C1=O (stereo not drawn)
inactive: [11] 1.02 | [1] 1 | [2] 1 | [12] 0.996 | S. cerevisiae deletion strains, locus YDR363W, strain ESC2, hits give low values 1.02 | [3] 1.01 | [5] 1 | [6] 1 | [7] 1 | [8] 1.01 | [9] 1.01 | [10] 1.02 | [13] 1

Cc1cc(OC(=O)c2c(C)cc(OC(=O)c3c(C)cc(O)cc3O)cc2O)cc(O)c1C(=O)O
inactive: [11] 1.02 | S. cerevisiae deletion strains, locus YBR021W, strain FUR4, hits give low values 0.985 | S. cerevisiae deletion strains, locus YBR229C, strain ROT2, hits give low values 1.03 | S. cerevisiae deletion strains, locus YCL029C, strain bik1, hits give low values 0.973 | S. cerevisiae deletion strains, locus YDL035C, strain GPR1, hits give low values 0.997 | S. cerevisiae deletion strains, locus YDL074C, strain BRE1, hits give low values 1.01 | S. cerevisiae deletion strains, locus YDL101C, strain DUN1, hits give low values 1.02 | S. cerevisiae deletion strains, locus YDL134C, strain PPH21, hits give low values 1.03 | S. cerevisiae deletion strains, locus YDL185W, strain tfp1, hits give low values 0.99 | S. cerevisiae deletion strains, locus YDL192W, strain arf1, hits give low values 0.979 | S. cerevisiae deletion strains, locus YDR101C, strain arx1, hits give low values 0.971 | [12] 1.03 | S. cerevisiae deletion strains, locus YDR162C, strain NBP2, hits give low values 0.998 | S. cerevisiae deletion strains, locus YDR318W, strain mcm21, hits give low values 0.967 | S. cerevisiae deletion strains, locus YDR388W, hits give low values 0.992 | S. cerevisiae deletion strains, locus YDR502C, strain sam2, hits give low values 0.991 | S. cerevisiae deletion strains, locus YER110C, hits give low values 0.986 | S. cerevisiae deletion strains, locus YER155C, strain BEM2, hits give low values 1.03 | S. cerevisiae deletion strains, locus YER167W, strain BCK2, hits give low values 1 | S. cerevisiae deletion strains, locus YGL078C, strain dbp3, hits give low values 1 | S. cerevisiae deletion strains, locus YGL086W, strain mad1, hits give low values 0.98 | S. cerevisiae deletion strains, locus YGL248W, strain PDE1, hits give low values 1.04 | [4] 1 | S. cerevisiae deletion strains, locus YGR135W, strain pre9, hits give low values 0.999 | S. cerevisiae deletion strains, locus YGR229C, strain SMI1, hits give low values 0.953 | S. cerevisiae deletion strains, locus YGR252W, strain gcn5, hits give low values 0.872 | S. cerevisiae deletion strains, locus YHR030C, strain SLT2, hits give low values 1.02 | S. cerevisiae deletion strains, locus YHR079C, strain IRE1 (second series), hits give low values 0.971 | S. cerevisiae deletion strains, locus YHR094C, strain hxt1, hits give low values 1.01 | S. cerevisiae deletion strains, locus YHR129C, strain ARP1, hits give low values 1.02 | S. cerevisiae deletion strains, locus YHR200W, strain rpn10, hits give low values 0.994 | S. cerevisiae deletion strains, locus YIL066C, strain RNR3, hits give low values 1.01 | S. cerevisiae deletion strains, locus YIL073C, strain SPO22, hits give low values 0.956 | S. cerevisiae deletion strains, locus YIL125W, strain kgd1, hits give low values 1.02 | S. cerevisiae deletion strains, locus YIR030C, strain dcg1, hits give low values 0.998 | S. cerevisiae deletion strains, locus YJL095W, strain BCK1, hits give low values 0.986 | S. cerevisiae deletion strains, locus YJL134W, strain LCB3, hits give low values 1.02 | S. cerevisiae deletion strains, locus YJL168C, strain set2, hits give low values 0.999 | S. cerevisiae deletion strains, locus YJL187C, strain SWE1 (second series), hits give low values 1.01 | S. cerevisiae deletion strains, locus YJR043C, strain POL32, hits give low values 0.981 | S. cerevisiae deletion strains, locus YJR075W, strain HOC1, hits give low values 0.979 | S. cerevisiae deletion strains, locus YKL068W, hits give low values 1 | S. cerevisiae deletion strains, locus YKL085W, strain MDH1 (second series), hits give low values 0.975 | S. cerevisiae deletion strains, locus YKL085W, strain MDH1, hits give low values 0.975 | S. cerevisiae deletion strains, locus YKL190W, strain CNB1, hits give low values 1.02 | S. cerevisiae deletion strains, locus YKR001C, strain vps1, hits give low values 0.967 | S. cerevisiae deletion strains, locus YLR039C, strain RIC1, hits give low values 0.997 | S. cerevisiae deletion strains, locus YLR058C, strain SHM2, hits give low values 1.02 | S. cerevisiae deletion strains, locus YLR102C, strain apc9, hits give low values 1.01 | S. cerevisiae deletion strains, locus YLR262C, strain YPT6, hits give low values 1 | S. cerevisiae deletion strains, locus YLR268W, strain sec22, hits give low values 0.982 | S. cerevisiae deletion strains, locus YLR330W, strain CHS5, hits give low values 1.01 | S. cerevisiae deletion strains, locus YLR342W, strain FKS1 (second series), hits give low values 0.937 | S. cerevisiae deletion strains, locus YLR371W, strain rom2, hits give low values 0.999 | S. cerevisiae deletion strains, locus YLR418C, strain cdc73, hits give low values 0.959 | S. cerevisiae deletion strains, locus YML016C, strain PPZ1, hits give low values 1.03 | S. cerevisiae deletion strains, locus YML032C, strain rad52, hits give low values 0.965 | S. cerevisiae deletion strains, locus YML124C, strain tub3, hits give low values 1.01 | S. cerevisiae deletion strains, locus YMR078C, strain ctf18, hits give low values 1 | S. cerevisiae deletion strains, locus YMR223W, strain ubp8, hits give low values 0.967 | [5] 1.02 | S. cerevisiae deletion strains, locus YMR307W, strain GAS1, hits give low values 0.862 | S. cerevisiae deletion strains, locus YNL067W, strain RPL9B, hits give low values 1.01 | S. cerevisiae deletion strains, locus YNL128W, strain TEP1, hits give low values 1.04 | [6] 1.02 | S. cerevisiae deletion strains, locus YNL233W, strain BNI4, hits give low values 0.995 | S. cerevisiae deletion strains, locus YNL250W, strain rad50, hits give low values 0.997 | S. cerevisiae deletion strains, locus YNL271C, strain bni1, hits give low values 0.985 | S. cerevisiae deletion strains, locus YNL298W, strain CLA4, hits give low values 0.981 | S. cerevisiae deletion strains, locus YNL307C, strain MCK1, hits give low values 0.966 | S. cerevisiae deletion strains, locus YNL322C, strain KRE1, hits give low values 1.03 | S. cerevisiae deletion strains, locus YNR052C, strain pop2, hits give low values 0.972 | S. cerevisiae deletion strains, locus YOL006C, strain TOP1, hits give low values 0.993 | S. cerevisiae deletion strains, locus YOL012C, strain htz1 0.878 | S. cerevisiae deletion strains, locus YOL147C, strain pex11, hits give low values 0.999 | S. cerevisiae deletion strains, locus YOR061W, strain CKA2, hits give low values 1.02 | S. cerevisiae deletion strains, locus YOR069W, strain VPS5, hits give low values 1.01 | S. cerevisiae deletion strains, locus YOR136W, strain idh2, hits give low values 0.982 | S. cerevisiae deletion strains, locus YOR144C, strain elg1, hits give low values 1.01 | S. cerevisiae deletion strains, locus YOR184W, strain ser1, hits give low values 0.95 | S. cerevisiae deletion strains, locus YOR316C, strain cot1, hits give low values 0.996 | [13] 1.03 | S. cerevisiae deletion strains, locus YPL241C, strain CIN2, hits give low values 1.02 | S. cerevisiae deletion strains, locus YPR119W, strain clb2, hits give low values 1 | S. cerevisiae deletion strains, locus YPR141C, strain kar3, hits give low values 1.01 | S. cerevisiae deletion strains, locus YPR163C, strain tif3, hits give low values 1 | S. cerevisiae deletion strains, locus YPR167C, strain met16, hits give low values 1.01 | S. cerevisiae deletion strains, strain wtn01, hits give low values 0.994 | S. cerevisiae strains, strain wild type, hits give low values 1
active: S. cerevisiae deletion strains, locus YKL009W, strain mrt4, hits give low values 0.76
